# Measurements: PMC7862700, “An all-to-all approach to the identification of sequence-specific readers for epigenetic DNA modifications on cytosine”
# Legend:
# Assay in all cases: DAPPL (digital affinity profiling via proximity ligation, sequencing); 10 mM Tris-HCl pH 7.5, 50 mM NaCl, 1 mM DTT, 4% glycerol, room temperature, 30 min; GST-TFs on glutathione beads, 16-mer random dsDNA library, 0.1% formaldehyde crosslink after washing; high values mean tight binding
# [1] = biological target: T1, FLI1 (Homo sapiens, UniProt Q01543 1-452); details: protein: recombinant; tags: N-terminal GST; dsDNA, one strand shown
# T1 sequence: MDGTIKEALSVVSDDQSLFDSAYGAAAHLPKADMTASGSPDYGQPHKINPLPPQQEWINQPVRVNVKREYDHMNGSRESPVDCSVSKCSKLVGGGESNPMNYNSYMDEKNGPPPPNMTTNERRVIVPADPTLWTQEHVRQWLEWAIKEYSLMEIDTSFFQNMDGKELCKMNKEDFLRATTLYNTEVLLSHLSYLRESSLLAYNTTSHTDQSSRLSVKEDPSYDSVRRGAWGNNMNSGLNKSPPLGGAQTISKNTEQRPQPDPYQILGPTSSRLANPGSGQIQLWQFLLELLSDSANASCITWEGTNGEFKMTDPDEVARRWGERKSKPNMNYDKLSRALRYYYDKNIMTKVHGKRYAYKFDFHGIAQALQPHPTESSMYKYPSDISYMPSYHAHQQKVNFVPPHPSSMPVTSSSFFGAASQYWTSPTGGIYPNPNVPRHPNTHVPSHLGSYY
# Method in brief: (§1)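 A tag-only sample was pooled with DNA-barcoded human transcription factors that had been expressed in yeast as GST fusions and captured on glutathione beads. The pools were incubated for 30 min at room temperature with 200 nmole of a random double-stranded 16-mer DNA library in Tris/NaCl/DTT/glycerol buffer, then washed, crosslinked with 0.1% formaldehyde, proximity-ligated (BsaI/T4 ligase, 1 h, 37 °C), PCR-amplified and sequenced on an Illumina NextSeq500. Binding signal is each hexamer's read frequency for a factor divided by its frequency for the tag-only sample.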
# [2] = biological target: T2, ELK1 (Homo sapiens, UniProt P19419 1-428); details: protein: recombinant; tags: N-terminal GST; dsDNA, one strand shown
# T2 sequence: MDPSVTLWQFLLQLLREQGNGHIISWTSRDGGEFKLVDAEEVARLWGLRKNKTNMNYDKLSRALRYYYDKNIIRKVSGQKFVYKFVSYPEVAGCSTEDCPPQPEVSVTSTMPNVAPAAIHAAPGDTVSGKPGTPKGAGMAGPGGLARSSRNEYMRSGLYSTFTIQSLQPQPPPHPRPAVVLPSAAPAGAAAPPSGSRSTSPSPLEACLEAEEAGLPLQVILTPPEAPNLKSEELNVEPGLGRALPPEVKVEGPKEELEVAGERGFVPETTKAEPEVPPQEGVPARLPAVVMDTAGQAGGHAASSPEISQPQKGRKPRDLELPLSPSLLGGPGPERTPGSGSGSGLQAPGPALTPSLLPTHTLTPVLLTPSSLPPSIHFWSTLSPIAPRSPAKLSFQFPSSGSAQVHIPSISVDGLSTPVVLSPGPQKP
# Method in brief: as §1
# [3] = biological target: T3, GABPA (Homo sapiens, UniProt Q06546 1-454); details: protein: recombinant; tags: N-terminal GST; dsDNA, one strand shown
# T3 sequence: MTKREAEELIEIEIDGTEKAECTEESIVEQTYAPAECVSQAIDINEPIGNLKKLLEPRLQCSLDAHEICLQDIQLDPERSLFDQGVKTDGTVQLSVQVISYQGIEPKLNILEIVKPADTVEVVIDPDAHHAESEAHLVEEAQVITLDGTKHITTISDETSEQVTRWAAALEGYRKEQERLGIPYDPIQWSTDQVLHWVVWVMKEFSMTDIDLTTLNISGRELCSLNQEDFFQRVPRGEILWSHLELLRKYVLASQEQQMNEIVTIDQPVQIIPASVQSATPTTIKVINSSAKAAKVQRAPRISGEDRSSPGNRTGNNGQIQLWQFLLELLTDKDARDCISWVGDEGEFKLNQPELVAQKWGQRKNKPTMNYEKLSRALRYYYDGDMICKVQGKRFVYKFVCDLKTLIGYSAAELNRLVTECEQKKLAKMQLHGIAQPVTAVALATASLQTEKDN
# Method in brief: as §1
# [4] = biological target: T4, ERG (Homo sapiens, UniProt P11308 1-479); details: protein: recombinant; tags: N-terminal GST; dsDNA, one strand shown
# T4 sequence: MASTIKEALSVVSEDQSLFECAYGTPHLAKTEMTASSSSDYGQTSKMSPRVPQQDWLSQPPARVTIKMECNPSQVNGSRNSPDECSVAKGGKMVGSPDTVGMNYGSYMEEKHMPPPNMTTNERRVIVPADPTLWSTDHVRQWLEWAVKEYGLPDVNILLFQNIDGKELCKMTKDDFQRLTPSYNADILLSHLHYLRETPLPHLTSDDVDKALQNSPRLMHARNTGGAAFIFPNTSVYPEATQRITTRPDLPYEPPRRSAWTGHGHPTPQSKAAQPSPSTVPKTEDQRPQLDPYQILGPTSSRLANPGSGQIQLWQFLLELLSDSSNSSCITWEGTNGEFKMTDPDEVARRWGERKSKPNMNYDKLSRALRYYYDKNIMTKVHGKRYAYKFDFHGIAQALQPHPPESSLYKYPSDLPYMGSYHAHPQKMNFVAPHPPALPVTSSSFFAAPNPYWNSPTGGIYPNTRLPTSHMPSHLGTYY
# Method in brief: as §1
# [5] = biological target: ELF1 (Homo sapiens, UniProt P32519 1-619); details: protein: recombinant; tags: N-terminal GST; dsDNA, one strand shown
# ELF1, sequence (P32519 whole entry): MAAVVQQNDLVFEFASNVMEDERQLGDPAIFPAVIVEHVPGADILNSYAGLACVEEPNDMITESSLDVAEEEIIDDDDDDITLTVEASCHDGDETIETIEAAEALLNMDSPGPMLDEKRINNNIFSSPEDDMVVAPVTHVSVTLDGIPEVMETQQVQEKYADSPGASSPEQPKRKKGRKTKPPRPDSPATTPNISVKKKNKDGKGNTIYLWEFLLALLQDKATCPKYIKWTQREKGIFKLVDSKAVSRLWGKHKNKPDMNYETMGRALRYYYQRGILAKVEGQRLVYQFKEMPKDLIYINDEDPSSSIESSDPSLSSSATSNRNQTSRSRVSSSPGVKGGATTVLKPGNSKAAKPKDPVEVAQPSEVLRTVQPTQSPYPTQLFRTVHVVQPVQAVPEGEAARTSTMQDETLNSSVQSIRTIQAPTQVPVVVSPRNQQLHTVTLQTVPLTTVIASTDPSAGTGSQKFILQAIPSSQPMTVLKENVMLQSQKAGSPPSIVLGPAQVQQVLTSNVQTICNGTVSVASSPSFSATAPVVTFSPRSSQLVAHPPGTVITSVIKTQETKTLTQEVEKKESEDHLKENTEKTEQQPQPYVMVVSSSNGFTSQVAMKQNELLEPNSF
# Method in brief: as §1
# [6] = biological target: T5, EHF (Homo sapiens, UniProt Q9NZC4 1-300); details: protein: recombinant; tags: N-terminal GST; dsDNA, one strand shown
# T5 sequence: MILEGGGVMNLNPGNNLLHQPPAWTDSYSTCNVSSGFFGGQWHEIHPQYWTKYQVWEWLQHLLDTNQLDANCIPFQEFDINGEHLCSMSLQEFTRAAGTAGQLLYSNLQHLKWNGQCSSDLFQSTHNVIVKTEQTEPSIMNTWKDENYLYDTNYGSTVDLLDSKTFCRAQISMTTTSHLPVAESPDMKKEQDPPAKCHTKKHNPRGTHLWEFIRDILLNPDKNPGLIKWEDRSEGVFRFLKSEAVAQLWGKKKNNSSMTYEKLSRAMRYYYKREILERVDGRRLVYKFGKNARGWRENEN
# Method in brief: as §1
# [7] = biological target: SPI1 (Homo sapiens, UniProt P17947 1-270); details: protein: recombinant; tags: N-terminal GST; dsDNA, one strand shown
# Method in brief: as §1
# [8] = biological target: SPIB (Homo sapiens, UniProt Q01892 1-262); details: protein: recombinant; tags: N-terminal GST; dsDNA, one strand shown
# SPIB, sequence (Q01892 whole entry): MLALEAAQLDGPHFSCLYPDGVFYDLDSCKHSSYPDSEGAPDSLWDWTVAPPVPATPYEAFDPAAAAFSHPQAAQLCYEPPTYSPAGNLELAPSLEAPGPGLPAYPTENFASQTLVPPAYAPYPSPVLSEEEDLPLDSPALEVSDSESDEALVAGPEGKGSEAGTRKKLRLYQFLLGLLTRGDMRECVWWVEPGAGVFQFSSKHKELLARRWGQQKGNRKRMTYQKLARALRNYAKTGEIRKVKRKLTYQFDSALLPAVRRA
# Method in brief: as §1
# [9] = biological target: T6, ELK3 (Homo sapiens, UniProt P41970 1-407); details: protein: recombinant; tags: N-terminal GST; dsDNA, one strand shown
# T6 sequence: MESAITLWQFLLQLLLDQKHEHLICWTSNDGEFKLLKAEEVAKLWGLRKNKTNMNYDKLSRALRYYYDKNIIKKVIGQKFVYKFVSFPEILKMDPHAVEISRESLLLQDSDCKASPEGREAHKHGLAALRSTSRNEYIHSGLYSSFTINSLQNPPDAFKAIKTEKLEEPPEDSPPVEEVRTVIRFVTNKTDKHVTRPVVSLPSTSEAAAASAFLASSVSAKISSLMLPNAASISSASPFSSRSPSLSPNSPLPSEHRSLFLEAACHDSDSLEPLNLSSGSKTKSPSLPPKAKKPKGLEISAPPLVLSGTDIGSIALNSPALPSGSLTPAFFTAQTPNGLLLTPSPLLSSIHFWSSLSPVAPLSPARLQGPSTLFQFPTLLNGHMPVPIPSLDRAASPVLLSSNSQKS
# Method in brief: as §1
# [10] = biological target: T7, FEV (Homo sapiens, UniProt Q99581 1-238); details: protein: recombinant; tags: N-terminal GST; dsDNA, one strand shown
# T7 sequence: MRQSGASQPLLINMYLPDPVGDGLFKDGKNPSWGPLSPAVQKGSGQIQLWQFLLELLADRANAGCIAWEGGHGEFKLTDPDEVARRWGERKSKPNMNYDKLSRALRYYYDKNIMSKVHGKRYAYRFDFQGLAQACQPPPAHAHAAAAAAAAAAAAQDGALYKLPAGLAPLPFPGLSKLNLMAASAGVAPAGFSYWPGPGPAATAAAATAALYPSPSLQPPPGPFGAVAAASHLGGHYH
# Method in brief: as §1
# [11] = biological target: ETV5 (Homo sapiens, UniProt P41161 1-510); details: protein: recombinant; tags: N-terminal GST; dsDNA, one strand shown
# ETV5, sequence (P41161 whole entry): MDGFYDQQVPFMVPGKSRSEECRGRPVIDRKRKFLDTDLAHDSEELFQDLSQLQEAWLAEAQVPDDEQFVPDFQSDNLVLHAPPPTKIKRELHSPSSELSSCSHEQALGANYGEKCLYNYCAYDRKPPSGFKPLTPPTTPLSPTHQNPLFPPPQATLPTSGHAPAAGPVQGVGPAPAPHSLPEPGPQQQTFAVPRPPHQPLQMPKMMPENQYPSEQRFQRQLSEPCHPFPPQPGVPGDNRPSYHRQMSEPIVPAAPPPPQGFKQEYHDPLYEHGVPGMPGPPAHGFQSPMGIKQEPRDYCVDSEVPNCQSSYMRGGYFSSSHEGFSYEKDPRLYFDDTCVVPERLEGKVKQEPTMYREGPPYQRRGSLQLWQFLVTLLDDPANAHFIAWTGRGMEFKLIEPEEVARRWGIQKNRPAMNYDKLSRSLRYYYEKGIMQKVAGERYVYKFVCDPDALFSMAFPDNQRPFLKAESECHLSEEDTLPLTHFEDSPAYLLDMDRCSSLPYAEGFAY
# Method in brief: as §1
# [12] = biological target: HSF1 (Homo sapiens, UniProt Q00613 1-529); details: protein: recombinant; tags: N-terminal GST; chain copies: 3; dsDNA, one strand shown
# HSF1, sequence (Q00613 whole entry): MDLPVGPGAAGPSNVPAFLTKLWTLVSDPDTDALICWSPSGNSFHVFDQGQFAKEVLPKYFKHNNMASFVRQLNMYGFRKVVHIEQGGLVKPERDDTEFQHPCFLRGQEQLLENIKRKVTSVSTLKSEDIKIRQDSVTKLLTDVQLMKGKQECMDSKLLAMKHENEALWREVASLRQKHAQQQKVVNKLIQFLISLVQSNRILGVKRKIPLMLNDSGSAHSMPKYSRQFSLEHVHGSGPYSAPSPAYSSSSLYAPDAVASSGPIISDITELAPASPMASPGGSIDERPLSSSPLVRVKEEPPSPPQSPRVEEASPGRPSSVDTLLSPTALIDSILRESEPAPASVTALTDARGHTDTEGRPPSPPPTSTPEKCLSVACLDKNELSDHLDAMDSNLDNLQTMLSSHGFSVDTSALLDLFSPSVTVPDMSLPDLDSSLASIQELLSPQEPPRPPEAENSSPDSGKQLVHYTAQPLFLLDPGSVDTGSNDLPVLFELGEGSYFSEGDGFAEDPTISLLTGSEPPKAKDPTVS
# Method in brief: as §1
# [13] = biological target: T8, SPIC (Homo sapiens, UniProt Q8N5J4 1-248); details: protein: recombinant; tags: N-terminal GST; dsDNA, one strand shown
# T8 sequence: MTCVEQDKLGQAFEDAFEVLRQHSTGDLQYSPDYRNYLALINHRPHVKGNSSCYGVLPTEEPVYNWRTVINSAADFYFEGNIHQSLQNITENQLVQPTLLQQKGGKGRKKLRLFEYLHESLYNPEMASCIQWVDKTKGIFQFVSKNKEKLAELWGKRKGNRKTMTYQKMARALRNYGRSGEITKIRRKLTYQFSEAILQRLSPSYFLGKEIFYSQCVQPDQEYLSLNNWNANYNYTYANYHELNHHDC
# Method in brief: as §1
# [14] = biological target: ELF4 (Homo sapiens, UniProt Q99607 1-663); details: protein: recombinant; tags: N-terminal GST; dsDNA, one strand shown
# ELF4, sequence (Q99607 whole entry): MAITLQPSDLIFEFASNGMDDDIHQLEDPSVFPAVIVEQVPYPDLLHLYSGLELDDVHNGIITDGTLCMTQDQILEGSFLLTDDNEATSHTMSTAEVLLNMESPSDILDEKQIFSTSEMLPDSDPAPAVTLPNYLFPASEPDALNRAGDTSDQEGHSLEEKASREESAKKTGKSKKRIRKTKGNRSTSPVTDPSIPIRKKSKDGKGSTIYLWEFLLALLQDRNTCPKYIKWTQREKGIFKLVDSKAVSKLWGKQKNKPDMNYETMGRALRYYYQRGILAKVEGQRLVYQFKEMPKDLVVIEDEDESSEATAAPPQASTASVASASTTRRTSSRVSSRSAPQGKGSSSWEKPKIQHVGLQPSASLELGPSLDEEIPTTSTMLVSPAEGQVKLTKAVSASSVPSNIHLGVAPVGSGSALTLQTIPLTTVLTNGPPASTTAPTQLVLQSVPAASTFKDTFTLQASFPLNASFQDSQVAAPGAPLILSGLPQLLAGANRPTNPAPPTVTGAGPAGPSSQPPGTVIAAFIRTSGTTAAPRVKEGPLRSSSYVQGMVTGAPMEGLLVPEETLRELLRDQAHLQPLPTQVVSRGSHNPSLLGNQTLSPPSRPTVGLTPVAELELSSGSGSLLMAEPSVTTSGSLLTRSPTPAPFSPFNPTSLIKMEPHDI
# Method in brief: as §1
# [15] = biological target: T9, ELK4 (Homo sapiens, UniProt P28324-2 1-405); details: protein: recombinant; tags: N-terminal GST; dsDNA, one strand shown
# T9 sequence: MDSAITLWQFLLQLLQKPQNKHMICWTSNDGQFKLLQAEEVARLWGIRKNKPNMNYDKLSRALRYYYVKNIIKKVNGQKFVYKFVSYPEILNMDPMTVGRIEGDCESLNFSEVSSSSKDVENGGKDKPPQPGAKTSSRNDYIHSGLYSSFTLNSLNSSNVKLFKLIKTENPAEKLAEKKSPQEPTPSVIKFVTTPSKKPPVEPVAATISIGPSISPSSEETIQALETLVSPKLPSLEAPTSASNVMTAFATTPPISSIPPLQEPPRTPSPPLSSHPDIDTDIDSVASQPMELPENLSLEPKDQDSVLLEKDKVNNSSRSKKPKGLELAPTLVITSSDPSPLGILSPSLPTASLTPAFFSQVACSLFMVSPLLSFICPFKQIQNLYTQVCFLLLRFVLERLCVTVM
# Method in brief: as §1
# [16] = biological target: T10, ETV2 (Homo sapiens, UniProt O00321 1-342); details: protein: recombinant; tags: N-terminal GST; dsDNA, one strand shown
# T10 sequence: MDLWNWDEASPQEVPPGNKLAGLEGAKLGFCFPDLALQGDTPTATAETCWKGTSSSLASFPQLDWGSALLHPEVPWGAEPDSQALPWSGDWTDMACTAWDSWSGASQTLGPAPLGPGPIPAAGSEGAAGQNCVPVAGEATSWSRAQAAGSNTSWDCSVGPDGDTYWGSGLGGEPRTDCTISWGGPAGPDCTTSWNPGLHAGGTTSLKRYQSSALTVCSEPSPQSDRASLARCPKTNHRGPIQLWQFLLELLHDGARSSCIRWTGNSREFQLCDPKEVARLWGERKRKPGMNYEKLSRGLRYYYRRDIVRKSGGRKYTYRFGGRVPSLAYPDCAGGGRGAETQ
# Method in brief: as §1
# [17] = biological target: T11, ELF3 (Homo sapiens, UniProt P78545 1-371); details: protein: recombinant; tags: N-terminal GST; dsDNA, one strand shown
# T11 sequence: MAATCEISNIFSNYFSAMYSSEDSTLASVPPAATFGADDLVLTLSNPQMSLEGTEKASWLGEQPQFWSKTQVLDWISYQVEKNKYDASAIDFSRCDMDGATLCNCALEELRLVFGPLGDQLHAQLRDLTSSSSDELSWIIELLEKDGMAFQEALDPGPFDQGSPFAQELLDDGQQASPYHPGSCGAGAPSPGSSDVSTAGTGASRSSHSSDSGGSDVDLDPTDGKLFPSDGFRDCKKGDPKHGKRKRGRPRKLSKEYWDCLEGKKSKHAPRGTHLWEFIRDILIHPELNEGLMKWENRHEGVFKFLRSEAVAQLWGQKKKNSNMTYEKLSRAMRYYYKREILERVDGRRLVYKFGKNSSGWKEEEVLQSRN
# Method in brief: as §1
# [18] = biological target: CRX (Homo sapiens, UniProt O43186 1-299); details: protein: recombinant; tags: N-terminal GST; dsDNA, one strand shown
# CRX, sequence (O43186 whole entry): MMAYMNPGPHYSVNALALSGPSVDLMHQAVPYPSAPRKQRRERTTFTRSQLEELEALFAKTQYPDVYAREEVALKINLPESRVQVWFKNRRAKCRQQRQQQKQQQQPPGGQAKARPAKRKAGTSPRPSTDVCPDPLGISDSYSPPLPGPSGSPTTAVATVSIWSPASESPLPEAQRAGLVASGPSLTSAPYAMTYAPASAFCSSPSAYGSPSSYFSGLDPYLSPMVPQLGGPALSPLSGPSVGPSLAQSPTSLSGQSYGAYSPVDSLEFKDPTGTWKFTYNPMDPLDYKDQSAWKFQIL
# Method in brief: as §1
# [19] = biological target: ETV1 (Homo sapiens, UniProt P50549 1-477); details: protein: recombinant; tags: N-terminal GST; dsDNA, one strand shown
# ETV1, sequence (P50549 whole entry): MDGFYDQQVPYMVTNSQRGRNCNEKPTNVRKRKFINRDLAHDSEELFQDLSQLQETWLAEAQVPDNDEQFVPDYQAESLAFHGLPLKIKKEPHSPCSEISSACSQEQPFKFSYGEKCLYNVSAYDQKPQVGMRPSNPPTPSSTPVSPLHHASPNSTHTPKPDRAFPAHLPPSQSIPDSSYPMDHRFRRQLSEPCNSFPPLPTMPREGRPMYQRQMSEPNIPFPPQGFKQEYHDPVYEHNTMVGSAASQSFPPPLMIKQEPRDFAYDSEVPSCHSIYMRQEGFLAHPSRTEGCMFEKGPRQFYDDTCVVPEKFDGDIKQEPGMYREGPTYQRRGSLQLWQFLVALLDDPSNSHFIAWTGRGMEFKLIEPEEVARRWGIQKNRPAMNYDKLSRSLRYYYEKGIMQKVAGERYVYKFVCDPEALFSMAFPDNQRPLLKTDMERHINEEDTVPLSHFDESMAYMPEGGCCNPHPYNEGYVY
# Method in brief: as §1
sequence,measurement,setting,value
AAAAGC,binding signal,[1],"1.16 fold enrichment (6-mer frequency, TF over GST control)"
same,binding signal,[2],"1.13 fold enrichment (6-mer frequency, TF over GST control)"
same,binding signal,[3],"1.14 fold enrichment (6-mer frequency, TF over GST control)"
same,binding signal,[4],"1.24 fold enrichment (6-mer frequency, TF over GST control)"
same,binding signal,[5],"1.2 fold enrichment (6-mer frequency, TF over GST control)"
same,binding signal,[6],"1.14 fold enrichment (6-mer frequency, TF over GST control)"
same,binding signal,[7],"1.55 fold enrichment (6-mer frequency, TF over GST control)"
same,binding signal,[8],"1.23 fold enrichment (6-mer frequency, TF over GST control)"
same,binding signal,[9],"1.15 fold enrichment (6-mer frequency, TF over GST control)"
same,binding signal,[10],"1.21 fold enrichment (6-mer frequency, TF over GST control)"
same,binding signal,[11],"1.29 fold enrichment (6-mer frequency, TF over GST control)"
same,binding signal,[12],"1.3 fold enrichment (6-mer frequency, TF over GST control)"
same,binding signal,[13],"1.2 fold enrichment (6-mer frequency, TF over GST control)"
same,binding signal,[14],"1.17 fold enrichment (6-mer frequency, TF over GST control)"
same,binding signal,[15],"1.3 fold enrichment (6-mer frequency, TF over GST control)"
same,binding signal,[16],"1.28 fold enrichment (6-mer frequency, TF over GST control)"
same,binding signal,[17],"1.22 fold enrichment (6-mer frequency, TF over GST control)"
same,binding signal,[18],"1.43 fold enrichment (6-mer frequency, TF over GST control)"
same,binding signal,[19],"1.19 fold enrichment (6-mer frequency, TF over GST control)"
